Results from ChEMBL document CHEMBL3988442, “University of Dundee, Small-Polar-MMV Screening Library” (2021).
About 13,000 (27%) of roughly 48,000 compounds showed an effect of 50% or more. Some of the results follow.

System: Wolbachia pipientis
Experiment: Anti-Wolbachia Cell-Based Screen
Assay type: functional
Parameters: scale not given: in the data most compounds retested in dose-response had high values
Conditions: 5 µM

| SMILES | Percent Effect [%] |
| --- | --- |
| CC(C)S(=O)(=O)c1nnc(CCNC(=O)OC(C)(C)C)o1 | 16.12 |
| O=C(O)C(F)(F)F.O=C(O)C(F)(F)F.c1cnn(CCCO[C@@H]2CC[C@H]3[C@H]2OCCN3CC2CC2)c1 | 100.5 |
| O=C(C1CCCO1)N1CCC(c2nc(-c3ccccc3)n[nH]2)CC1 (stereo unspecified) | -16.11 |
| Cc1nc(C2CCN(C(=O)c3cscn3)CC2)c2sccn12 | 123.8 |
| CCn1nc2c(cc1=O)CN(Cc1nnc(C3CC3)o1)CC2 | 14.78 |
| O=C(NCC1CCSCC1)N(CCCO)C1CCc2ccccc21 (stereo unspecified) | 6.335 |
| CSCCc1c(-c2ccccc2)ncn1[C@H]1C[C@@H](C(=O)O)N(C)C1 | 9.47 |
| O=S(=O)(NCC1CCN(c2cnccn2)CC1)C1CC1 | 99.54 |
| Cc1nc(Cn2c3c(ccc2=O)CCN(CC2CCC2)CC3)cs1.O=C(O)C(F)(F)F.O=C(O)C(F)(F)F | -14.62 |
| N#CCCN(CCN1CCOCC1)Cc1ccc(F)c(Br)c1 | 132.9 |
| COCCCN1CCCC2(CCN(S(=O)(=O)c3cccnc3)C2)C1=O (stereo unspecified) | -3.769 |
| CC(C)N1CCC(c2nc3ccc(-c4ccnn4C)cn3n2)CC1.O=C(O)C(F)(F)F | 101.4 |
| C=C(C)COc1cccc(C(=O)N(CC)Cc2nc(COC)no2)c1 | -39.48 |
| CN1CCN(Cc2cn3c(n2)CN(Cc2ccncc2)CC3)CC1 | 100.2 |
| CC(CC(=O)NCCS(N)(=O)=O)C1CCCCC1 (stereo unspecified) | 93.71 |
| CN(C)Cc1cccc(-c2cccnc2C(=O)NCc2ccccn2)c1 | 107.8 |
| COc1ccnc(N2CCN(C(=O)CN3CCCC3=O)CC2)n1 | -1.755 |
| CCc1ncncc1C(=O)N1CCN(Cc2ccco2)CC1 | 2.127 |
| CC(C)NS(=O)(=O)c1cc(C(=O)O)cc(-c2ccccc2C#N)c1 | 4.012 |
| CC(C)(C)c1nnc(CNc2cc(F)ccc2OCC2CCCO2)o1 (stereo unspecified) | 0.05226 |
| CCc1nc2c(c(N3CCOCC3)n1)CCN(C(=O)N1CCCC1)CC2 | -8.543 |
| O=S(=O)(Nc1cn[nH]c1)c1ccc(Br)c(F)c1 | -16.59 |

| SMILES | Percent Effect [%] |
| --- | --- |
| CN(C)S(=O)(=O)c1ccc(F)c(NC(=O)COCC2CC2)c1 | -1.216 |
| CCN1C[C@H]2C3(CCN(S(=O)(=O)CC)CC3)CC[C@@]2(C(=O)N(C)C)C1.O=C(O)C(F)(F)F | -7.289 |
| Cc1cnc(N2CCC3(CC2)CC3CNC(=O)N(C)C)nc1 (stereo unspecified) | -2.686 |
| CC(=O)NCC(=O)N1Cc2nccn2CC(COc2cccnc2)C1.O=C(O)C(F)(F)F (stereo unspecified) | 111.9 |
| COCCNS(=O)(=O)c1ccc2c(c1)CCN(C(=O)c1cncn1C)C2 | -12.86 |
| O=C(CCc1cc(O)no1)N1CCCC(COc2ccccc2F)C1 (stereo unspecified) | -3.381 |
| CNC(=O)NC(=O)CN1CCCC(Cc2ccccc2OC)C1 (stereo unspecified) | -10.54 |
| Cn1cc(CN2CCCC(c3nc(O)cc(-c4cccs4)n3)C2)cn1 (stereo unspecified) | 121.4 |
| CCOc1ccc(CNCCCn2ccnc2)cc1Br | 7.125 |
| Cn1cnnc1S(=O)(=O)C1CCN(C(=O)c2ccsc2)CC1 | -15.33 |
| Cc1cc(NS(=O)(=O)CC2CCCCO2)ccc1F (stereo unspecified) | 4.819 |
| COc1cc(CCC(=O)N2CCC(c3cncc(C)n3)CC2)on1 | 141.8 |
| COCC(C)NC(=O)c1nnn(-c2ccc(OC)cc2)n1 (stereo unspecified) | 5.009 |
| CCN1C(=O)CC(c2cnn(C)c2)C12CCN(C(=O)c1ccoc1)CC2 (stereo unspecified) | 0.4401 |
| Cn1cccc1C(=O)N1CC[C@H]2[C@H](CO[C@H]2CNS(C)(=O)=O)C1 | -6.617 |
| Cc1ccc(C(=O)N2C[C@H]3CCC[C@@]3(COCc3cccnc3)C2)s1 | -11.48 |
| O=C(O)C(F)(F)F.O=C(c1cccnc1)N1CCc2ncnc(N3CCOCC3)c2CC1 | 3.769 |
| Cc1cccc(C2(CNC(=O)CCN3C(=O)CCC3=O)CCCC2)c1 | 3.863 |
| COc1ccc(C(=O)N2CC(=O)N(C3CCC3)CC(O)C2)c(OC)c1 (stereo unspecified) | 143.6 |
| COCCS(=O)(=O)NCC(C)c1cccc(C)c1 (stereo unspecified) | -6.365 |
| O=C(c1cccs1)N1CC[C@H]2[C@@H]1CCC(=O)N2c1cccnc1 | -2.771 |
| CCn1cc(CN2CCC(c3ccncc3)CC2)cc1C#N | 18.43 |

| SMILES | Percent Effect [%] |
| --- | --- |
| Nc1ncnc2c1ncn2[C@H]1CCN(Cc2ccsc2)CC[C@@H]1O | 125.5 |
| CCC1CN(C(=O)c2cnc(-c3ccccc3)s2)CCO1 (stereo unspecified) | -14.04 |
| COCCN1CCN(Cc2nc3c(s2)CCCC3)[C@H]2CS(=O)(=O)C[C@H]21 | -3.056 |
| Cn1cc(S(=O)(=O)NC(CO)Cc2c[nH]c3ccccc23)cn1 (stereo unspecified) | -17.12 |
| O=C(Cc1ccccc1F)NCC1CCN(CCc2ccccc2)C1 (stereo unspecified) | -7.846 |
| CC1CCN(C(=O)c2cn(-c3cc(N4CCOCC4)ncn3)cn2)CC1 | 4.259 |
| COCCC(=O)N1CC[C@H]2C(=O)N(c3ccsc3)CCO[C@H]2C1 | -5.602 |
| CN1C[C@@H](F)[C@@H](OCc2nc3ccc(C#N)cc3[nH]2)C1 | 11.19 |
| COc1cccc(N2CCN(Cc3ccc4[nH]ccc4c3)CC2=O)c1 | 81.94 |
| CN1CCN(C2CCN(Cc3nc(-c4ccoc4)no3)CC2)C1=O | 101.9 |
| O=C(c1ccsc1)N1CC(c2nc(-c3ccc[nH]c3=O)no2)C1 | -1.062 |
| CC(C)=CCC1(CO)CCCN(S(C)(=O)=O)C1 (stereo unspecified) | -9.202 |
| CN1CCN(Cc2ccccc2CNC(=O)c2ccc(Br)cc2F)CC1 | 7.367 |
| Cc1ccn(Cc2nc(CC(C)C)no2)c(=O)c1 | -2.116 |
| COCCc1noc(Cn2ccc3ncccc3c2=O)n1 | -12.09 |
| Cl.Cl.c1csc(CN2CCc3c(CNc4nncs4)cncc3C2)c1 | 13.01 |
| CC1=C(c2ccc(C)cc2)S(=O)(=O)N=C1N1CCc2ccccc21 | 130.8 |
| Cn1cc(C(=O)Nc2ccc3c(c2)N(C(=O)c2ccco2)CC3)nn1 | 115.2 |
| c1cc(CCNc2ncnc3c2CCN(Cc2ccoc2)CC3)ccn1 | -12.64 |
| CCc1nc(-c2cccc(C(=O)O)c2)no1 | 110.9 |
| CCc1noc(CNc2nc(-c3cccnc3)nc3c2CCNCC3)n1 | 3.724 |
| CC(C)Cc1cc(NC(=O)c2ccc3[nH]nnc3c2)n(C)n1 | -17.03 |
